The values below come from PubChem BioAssay AID920 (The Scripps Research Institute Molecular Screening Center, 2007).

Structures are written as SMILES. About 700 (0.35%) of roughly 200,000 compounds were called active.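 How the source made its calls: active means inhibition above a set limit, the mean inhibition across all tested compounds plus 3 SD (cut at about 34% in these data); inactive means the rest.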 The sample as a whole holds a higher share of actives than the screen did.

This test in a line: blockers of IFN-gamma driven STAT1 reporter – cell-based, HTS, luciferase reporter, primary screen (AID 920).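 Further: 0% = IFN-gamma with DMSO and 100% = IFN-gamma with 300 µM nifuroxazide.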 Particulars: NIH 3T3 STAT1-luciferase reporter, luminescence, at 5.5 µM, hits give high values.
For `CCn1c2ccccc2c2cc(NC(=O)COC(=O)c3cc(S(=O)(=O)N4CCCCC4)ccc3Cl)ccc21`, the inhibition (as a rule, the change of the read-out against control, counted positive when it falls) was 5.58% (inactive).

For the compound `Cc1cc(Cl)ccc1OCCCC(=O)NCc1ccncc1`, the inhibition was -1.56% (inactive).

Take `CCc1cc2c(N3CCN(c4nnc(CC)s4)CC3)ncnc2s1`: the inhibition was 51.2% (active).

For the compound `CSC(=S)N/N=C/c1c[nH]c2ccccc12`, the inhibition was -6.4% (inactive).

On to `CCCNC(=O)c1c(N)n(-c2ccc(S(N)(=O)=O)cc2)c2nc3ccccc3nc12`, for which the inhibition is -1.16% (inactive).

As for `Cc1nc2ccccc2c(C)c1C(=O)c1ccc(F)cc1`, the inhibition was 15.9% (inactive).

For `O=C(c1cccc([N+](=O)[O-])c1)N1CCN(C(=O)c2ccco2)CC1`, the inhibition was 1.07% (inactive).

As for `CCCCOC(=O)CCCc1ccc([N+](=O)[O-])cc1[N+](=O)[O-]`, the inhibition was 6.62% (inactive).

Turning to `O=C(CN1CCN(c2ccccn2)CC1)N1CCc2ccccc21`, the inhibition was -3.17% (inactive).

Regarding `Nc1ncc(-c2cc3ccccc3oc2=O)s1`, the inhibition is -72.7% (inactive).

Take `C/C(=N/NC(=O)C1COc2ccccc2O1)c1ccco1` (stereo not drawn): the inhibition is -4.92% (inactive).

Consider `O=C1C2C3C=CC(C4CC34)C2C(=O)N1c1nccs1` (stereo not drawn), for which the inhibition was 3.92% (inactive).

As for `O=C(CC(=O)Nc1ccc(Cl)c(Cl)c1)N/N=C/c1ccc(O)cc1`, the inhibition was 6.41% (inactive).

Turning to `CCOc1cc(/C=C(/C#N)c2ccc(Cl)cc2)cc(Cl)c1OCC(=O)O`, the inhibition is 47.4% (active).

`O=C(C1CCN(C2CCN(Cc3ccc4cc(F)ccc4n3)CC2)CC1)N1CCCC1`: the inhibition is 2.2% (inactive).

For the compound `Cc1ccc(C(=O)Cn2cccn2)cc1`, the inhibition was -6.86% (inactive).

Turning to `Cn1c(-c2ccco2)nc2cc3ccccc3cc21`, the inhibition was 36.6% (active).

As to `Cc1cccc(-n2c(SCC(=O)Nc3cccc(S(=O)(=O)NC4=NCCCCC4)c3)nc3ccccc3c2=O)c1C`, the inhibition was -1.66% (inactive).

Turning to `O=C(NC(Nc1nc2ccc([N+](=O)[O-])cc2s1)(C(F)(F)F)C(F)(F)F)c1ccccc1`, the inhibition is 60.6% (active).

Turning to `COCCNC(=S)N1CCC(NC(=O)C23CC4CC(CC(C4)C2)C3)CC1`, the inhibition is -0.94% (inactive).

As to `CCOc1ccc(OCc2ccc(C(=O)Nc3cccc(C)n3)o2)cc1`, the inhibition was -24.1% (inactive).

Regarding `Cc1cc(C)nc(Nc2ncn[nH]2)n1`, the inhibition is -2.94% (inactive).

Regarding `CC(CC(=O)O)CC(=O)NNC(=O)c1cccc(Br)c1` (stereo not drawn), the inhibition is -8.27% (inactive).

In the case of `O=C(C1=C[C@H](c2coc3ccccc3c2=O)C[C@H](OCc2ccc(CO)cc2)O1)N1CCN(Cc2ccccc2)CC1`, the inhibition is 7.51% (inactive).

For `Cc1ccc(C)c(-n2nnnc2SCC(=O)c2c(N)n(C)c(=O)n(C)c2=O)c1`, the inhibition is -0.37% (inactive).

On to `CCOC(=O)N1CCN(C(=O)C2CCN(Cc3ccc(OC)cc3OC)CC2)CC1`, for which the inhibition is 5.92% (inactive).

`C#CCOCCOCCOCCNc1nc(N2CCN(C(=O)[C@H](C(C)C)n3cc(CCO)nn3)CC2)nc(N2CCN(C(=O)[C@H]([C@@H](C)CC)n3cc(CCCN=C(N)N)nn3)CC2)n1`: the inhibition was -0.51% (inactive).

In the case of `CCOc1cc(NC(=O)c2ccccn2)c(OCC)cc1NC(=O)c1ccc(OC)cc1`, the inhibition is 3.8% (inactive).

`CCOC(=O)CN/C=C(\C#N)c1ccc(F)cc1`: the inhibition is 1.52% (inactive).

Take `CCCCCC(=O)Nc1ccc2oc(-c3ccncc3)nc2c1`: the inhibition was -3.9% (inactive).

Turning to `COc1ccc(-c2noc(-c3cccc(OC)c3OC)n2)cc1OC`, the inhibition was -49.2% (inactive).

In the case of `Cc1ccc(C2=Nc3c(ccc4ccccc34)C(c3ccncc3)=NN2)cc1`, the inhibition was 66.7% (active).

`Cc1nc(CN2CCN(C(=O)CCc3nnc(Cc4c[nH]c5ccccc45)o3)CC2)cs1`: the inhibition is 0.65% (inactive).

On to `CCOC(=O)C1CCN(c2ncnc3c2oc2ccc(Br)cc23)CC1`, for which the inhibition was -3.28% (inactive).

With `CN(C)S(=O)(=O)c1cccc(NC(=S)N/N=C/C(=O)c2ccccc2)c1`, the inhibition was -1.89% (inactive).

`O=C(CCl)N(Cc1cccc([N+](=O)[O-])c1)c1cccc(Cl)c1`: the inhibition was 60.4% (active).

With `CCOc1cc(C)c(Cl)cc1S(=O)(=O)n1nnc2ccccc21`, the inhibition is 42.2% (active).

As to `C=CCN(C(=O)c1cc(C)cc(C)c1)C1(C(=O)Nc2ccccc2)CCN(C(C)C)CC1`, the inhibition was -4.59% (inactive).

Regarding `CCc1nnc(NC(=O)CCCSc2nc3ccccc3[nH]2)s1`, the inhibition was 20.4% (inactive).

With `C=CCn1c(CCc2ccc(OC(C)C)cc2)n[nH]c1=S`, the inhibition was -6.91% (inactive).

With `Cn1c(=O)n(C)c2cc(C(=O)Nc3ccc4c(c3)OCO4)ccc21`, the inhibition was 35.6% (active).

In the case of `COc1cccc(-c2nc3cc(C)ccc3o2)c1`, the inhibition is -6.24% (inactive).

Take `O=C1CC(c2c(F)cccc2Cl)C(n2cncn2)C(O)=C1C1NCCc2ccccc21` (stereo not drawn): the inhibition was -3.15% (inactive).

With `COc1ccc(N2C(=O)CC(SC(C)C)C2=O)cc1` (stereo not drawn), the inhibition is 2.11% (inactive).

For `CCN(CC)C(=O)CN(c1cccc([N+](=O)[O-])c1)S(=O)(=O)c1ccccc1`, the inhibition was 3.4% (inactive).

As for `CCc1[nH]nc(C(=O)N2CCCC(CNS(=O)(=O)c3cccs3)C2)c1C` (stereo not drawn), the inhibition is 0.5% (inactive).

On to `CCN(CC)S(=O)(=O)c1ccc(NC(=O)c2cccnc2Cl)c(NC(=O)c2cccnc2Cl)c1`, for which the inhibition was 10.8% (inactive).

With `Cc1cc(C)n(CCNC(=O)CC2C(=O)NCCN2Cc2ccc(C)o2)n1` (stereo not drawn), the inhibition is 4.76% (inactive).
